Screening results: PubChem, several laboratories
Smad3 FoxH1 inh = inhibitors of human Smad3 transcription factor binding; P84022; TR-FRET Smad3/Dy647-FoxH1 peptide binding, europium anti-His; inhibition, % at 25 µM; actives 0.29% (n = 88,000);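 active = compounds that reduce the energy-transfer binding signal between the protein and its labelled peptide by more than half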;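 note: 0% = Smad3 plus labelled peptide maximal FRET and 100% = peptide-only background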
Target sequence (P84022 whole entry, looked up): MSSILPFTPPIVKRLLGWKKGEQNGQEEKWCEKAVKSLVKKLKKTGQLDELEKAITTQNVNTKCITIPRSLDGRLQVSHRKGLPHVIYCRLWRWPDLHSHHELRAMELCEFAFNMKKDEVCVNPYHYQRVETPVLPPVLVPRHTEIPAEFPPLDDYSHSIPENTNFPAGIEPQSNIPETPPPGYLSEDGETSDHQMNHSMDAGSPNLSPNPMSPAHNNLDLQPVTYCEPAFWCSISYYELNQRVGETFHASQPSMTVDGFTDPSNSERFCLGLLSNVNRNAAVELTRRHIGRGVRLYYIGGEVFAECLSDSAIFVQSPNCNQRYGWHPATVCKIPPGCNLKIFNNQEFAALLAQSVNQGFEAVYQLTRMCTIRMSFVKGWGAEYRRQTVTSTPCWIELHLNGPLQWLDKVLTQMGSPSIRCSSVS
MT1-MMP txn act = activates MT1-MMP transcription; actives 0.16% (n = 86,000); HT1080 MT1-MMP promoter luciferase reporter, luminescence, overnight; hits give high values; activation factor at 10 µM; AID 750;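 active = activation factor of at least 2 for MT1-MMP transcription at 10 µM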
Calb biofilm kill = kills Candida albicans biofilms; C. albicans biofilm + clotrimazole, Alamar Blue; inhibition, % at 6 µM; actives 0.14% (n = 85,000);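 active = inhibition above 20%; inactive = inhibition below 20%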;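 note: preformed 24 hr biofilms exposed to compound for 48 hr; 0% = biofilm without compound and 100% = blank killed by clotrimazole plus chlorhexidine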
ERa SRC1 pot = enhances coactivator binding to human estrogen receptor alpha; AID 639; actives 1.3% (n = 86,000); coactivator binding (% of control), % at 25.6 µM; TR-FRET ERalpha-LBD/SRC-Cy5 coactivator binding, 2 h; 100 = basal binding, no effect; in the data active = activity above about 200%;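 note: binding measured in presence of low estradiol as agonist stimulus; 0% = peptide alone without receptor and 100% = receptor with peptide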
ERb SRC1 inh = blocks coactivator binding to human estrogen receptor beta. Q92731. TR-FRET ER-beta LBD / SRC1-Cy5 peptide binding; receptor agonist-loaded with 1 µM estradiol. inhibition, % at 25.6 µM. actives 1.3% (n = 86,000). AID 633;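 active = compounds whose percent inhibition of the receptor-coactivator binding signal exceeds about 50% in the single-dose screen, limit read from the data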;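 note: 0% = receptor plus peptide wells without compound and 100% = peptide-only wells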
ERa coact inh = ER-alpha (human) coactivator binding inhibition | P03372 | TR-FRET ER-alpha LBD / SRC-1 peptide, estradiol-bound | AID 629 | actives 1.7% (n = 86,000) | inhibition, % at 25.6 µM; in the data active = inhibition above about 50%;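 note: 0% = receptor plus peptide control and 100% = peptide only without receptor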
The depositor's hits bear a star; · = no result given; [ ] = dose if it differs, or a comment. Sampled rows, rich in hits. Any-hit rate of the full collection: about 3.8%.

SMILES | Smad3 FoxH1 inh | MT1-MMP txn act | Calb biofilm kill | ERa SRC1 pot | ERb SRC1 inh | ERa coact inh
COCCCn1c2nc3ccccc3nc2c2c(=O)n(-c3ccccc3OC)c(C)nc21 | 7 | 1.1 | 0 | 319* | 5 | 12
O=C(CN1C(=O)C2C3C=CC(C3)C2C1=O)NCc1ccco1 (configuration not stated) | 3 | 1.2 | 1 | 99 | -5 | -8
N#CCCn1c(SCC(=O)c2c[nH]c3ccccc23)nc2ccccc21 | 11 | 1.2 | 10 | 117 | -4 | 13
c1ccc2nc(-c3nc4ccccc4o3)ccc2c1 | 7 | 0.1 | 2 | 111 | -5 | -3
CNc1oc(-c2ccccc2Cl)nc1C#N | -2 | 1.3 | 0 | 95 | -9 | -3
CC(C)(C)NC(=O)Cc1ccc(S(=O)(=O)N2CCCC2)s1 | -3 | · | 6 | 54 | 40 | 58*[fluorescence artefact?]
O=c1c2c3c(sc2n(CCN2CCCC2)c(=O)n1Cc1ccco1)CCCCC3 | 0 | 1 | 9 | 115 | -12 | -2
CC(NC(=O)C1CC1)C(c1cccs1)N1CCN(c2ccccc2)CC1 (configuration not stated) | -2 | 1.1 | -1 | 141 | 56*[fluorescence artefact?] | -7
COc1ccc2c(Cl)cc(NC(=S)Nc3ccccc3)nc2c1 | -1 | · | · | · | · | ·
Cc1noc(C)c1COC(=O)c1ccc2c(c1)OCCO2 | 1 | 1.2 | 6 | 105 | 0 | 3
O=C(O)c1cccc(N2CCCC2)c1 | -2 | 1.4 | 7 | 103 | -2 | 1
CC(=O)Nc1ccc2c(c1)/C(=C/c1ccc([N+](C)(C)C)cc1)c1ccccc1-2 | 93* | · | · | · | · | ·
O=C(C1CC(c2ccccc2O)=NO1)N1CCCCC1 (configuration not stated) | -4 | 1.8 | 7 | 121 | -4 | 5
CN(C)[C@H]1C(=O)C(C(=O)NCN2CCCC2)=C(O)[C@@]2(O)C(=O)C3=C(O)c4c(O)cccc4[C@](C)(O)[C@H]3C[C@H]12 | 5 | · | · | · | · | ·
COc1ccc(CNC(=O)COC(=O)c2cc(-c3cccs3)nc3ccccc23)cc1OC | -2 | 0.9 | -4 | 72 | 6 | 37
Cc1cc(C(=O)COc2ccc3ccc(=O)oc3c2)c(C)n1Cc1cccs1 | -20 | 1.2 | 6 | 347*[fluorescence artefact?] | 37 | 58*[fluorescence artefact?]
COc1ccc(CN2C(=O)c3cccnc3C2O)cc1 (configuration not stated) | 10 | 1 | 6 | 394*[fluorescence artefact?] | 8 | -5
CCCCOC(=O)Cn1c2ccc(OC)cc2c2nc3ccccc3nc21 | 0 | 1 | 8 | 227*[fluorescence artefact?] | 21 | 53*[fluorescence artefact?]
Cc1nc2ccccc2n1CCc1nc2c3ccccc3nc(SCC(=O)NCc3ccco3)n2n1 | -1 | 1.2 | 6 | 194 | 7 | 48
CS(=O)(=O)Nc1ccc(Nc2c3ccccc3nc3ccccc23)cc1 | 58* | · | · | · | · | ·
CC(=O)/C(=C\c1ccccc1F)C(=O)c1ccccc1 | -7 | · | · | · | · | ·
C=CCSc1nc2c(c(=O)[nH]c(=O)n2C)n1Cc1ccc(C)cc1 | -13 | 1.2 | 0 | 148 | -5 | 18
COc1ccc2cc3cc(C(=O)NCCc4ccc(OC)c(OC)c4)oc3nc2c1 | -1 | 1.2 | 10 | 98 | 0 | 21
COc1ccc(C(=O)c2ccc(N3CCN(C(=O)c4ccc(F)cc4)CC3)c(F)c2)cc1Br | 11 | 1.1 | 3 | 292*[fluorescence artefact?] | 22 | 24
Cc1ccc(O)c(C2=Nc3ccccc3N=C(c3ccco3)C2)c1 | 41 | 1 | 8 | 228*[fluorescence artefact?] | 41 | 34
SMILES | Smad3 FoxH1 inh | MT1-MMP txn act | Calb biofilm kill | ERa SRC1 pot | ERb SRC1 inh | ERa coact inh
c1cc2c3c(cccc3c1)C(N1CCN(C3=Nc4cccc5cccc3c45)CC1)=N2 | -5 | · | 8 | 203*[fluorescence artefact?] | 10 | 34
COC(=O)CC1Oc2cc3oc4c5ccccc5oc(=O)c4c3cc2O1 (configuration not stated) | · | 1.1 | · | · | · | ·
Cc1nc(SCC(=O)Nc2ccccc2)c2oc3ccccc3c2n1 | 37 | 1.1 | 2 | 552*[fluorescence artefact?] | 53*[fluorescence artefact?] | 55*[fluorescence artefact?]
CN1C(=O)c2ccccc2C(C(=O)NCC2CCCO2)C1c1c[nH]c2ccccc12 (configuration not stated) | 4 | · | 6 | 97 | 81*[fluorescence artefact?] | -6
N=C(N)SC(c1ccccc1)c1ccccc1 | -4 | · | · | · | · | ·
CC(=O)Nc1cc2c(cc1C(=O)c1ccccc1)OCCO2 | 7 | 1.2 | 6 | 67 | 63* | 28
OCCCNCc1ccncc1 | 1 | · | · | · | · | ·
Cc1cc(NC(=O)c2cccc(C(=O)Nc3cc(C)on3)n2)no1 | 35 | 1 | 1 | 292* | 11 | 16
O=C(O)c1nc(-c2ccccc2)[nH]c1C(=O)O | -2 | · | · | · | · | ·
O=C(O)CSCc1cccc2ccccc12 | 0 | · | · | · | · | ·
Cc1ccc(NC(=O)CSc2nnc(-c3ccccc3Br)o2)cc1C | -9 | 1.2 | 9 | 96 | 5 | 3
O=C(COc1ccc(F)c(Cl)c1)c1ccc[nH]1 | 8 | 1.3 | 3 | 40 | 45 | 66*[fluorescence artefact?]
CCCNCC1COc2ccccc2O1 (configuration not stated) | 37 | 1.2 | -1 | 49 | 80* | 84*[fluorescence artefact?]
Cc1nc(N)c(C#N)c(-c2ccccc2)c1C | 3 | 1 | 4 | 115 | 2 | -1
O=C(O)CCC(=O)c1ccc[nH]1 | 8 | · | · | · | · | ·
COc1ccc(Cl)c(Cn2c(NCc3ccco3)nc3c2c(=O)n(C)c(=O)n3C)c1 | 0 | · | 2 | 52 | 53*[fluorescence artefact?] | 81*[fluorescence artefact?]
Cc1cc(-c2ccco2)c(C#N)c2nc3ccccc3n12 | 5 | 1.1 | 4 | 86 | 48 | 81*[fluorescence artefact?]
CCNC(=O)[C@H](C)/C=C/C(NC(=O)OCc1ccccc1)c1ccc(C(=O)OC)cc1 (some centres not stated) | · | 1.1 | · | · | · | ·
CCOC(=O)N1c2ccccc2C=CC1OCC (configuration not stated) | -1 | 1 | 5 | 619* | -3 | -3
CC1=C(CC[C@H](C)CO)O[C@@H]2C[C@@H]3[C@H]4CC[C@H]5C[C@@H](O)CC[C@]5(C)[C@@H]4CC(=O)[C@@]3(C)[C@H]12 | 99* | · | · | · | · | ·
Oc1ccccc1-c1cc(-c2ccco2)[nH]n1 | 13 | 2.1* | 7 | 66 | 2 | 7
Cc1cc2ccccc2c[n+]1CC(O)C[n+]1cc2ccccc2cc1C | -9 | · | · | · | · | ·
COc1ccc(CNC(=O)COC(=O)c2cc(-c3ccco3)nc3ccccc23)cc1 | -2 | 1.5 | 2 | 53 | 77* | 87*[fluorescence artefact?]
N#CC(C(=O)Nc1ccc(Cl)c(Cl)c1)=C1Nc2ccccc2N1 | -19 | 1.1 | 2 | 46 | 70*[fluorescence artefact?] | 79*[fluorescence artefact?]
COc1ccc(-c2cn3c(C)c(C(=O)Nc4ccncc4)sc3n2)cc1 | 8 | 1.1 | 3 | 345* | -2 | -3
